Screening data from PubChem.
In the library only some 3.3% were active in any assay of this set; here they are far more common.
Hsp90 Hop PPI: qHTS Assay for Disrupters of an Hsp90 Co-Chaperone Interaction; hit rate 0.44% among 71,000; AlphaScreen TPR2A-His6 binding biotin-Hsp90 C-terminal peptide; AID 595, 2007; Potency, µM (highest dose often 57 µM); active means well fitted curve in either direction with a large enough effect; inconclusive means small, poorly fitted or top-dose-only effect, or another doubt
BRCT inh green: qHTS Assay for Inhibitors of BRCT-Phosphoprotein Interaction (Green Fluorophore) | Potency, µM (series often up to 76.9 µM), usual class: inhibitors | hit rate 0.05% among 75,000 | BRCA1 BRCT-phosphopeptide binding, green fluorescence polarization
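Fluorescence polarization: His-tagged BRCT (~35 kDa BRCA1 C-terminus, 250 nM) bound to 100 nM fluorescein-labeled phosphorylated 10-aa BACH1 peptide, pH 7.3 phosphate buffer with DTT and Tween 20. Compounds incubated 12 min at room temperature; inhibition read as lowered polarization.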
YjeE inh: qHTS Assay for Inhibitors of YjeE. tRNA threonylcarbamoyladenosine biosynthesis protein TsaE (Escherichia coli (strain …. purified YjeE enzyme, qHTS inhibition assay. Potency, µM. hit rate 0.05% among 71,000. AID 605, 2007
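Purified YjeE (10 uM) with BODIPY Texas Red-labeled ADP probe (2 uM); compounds pin-transferred, 15 min at room temperature. Binding inhibition read as decreased fluorescence polarization; ADP titration as control.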
HEK293 cAMP ctrl: qHTS Assay for Agonists of the Thyroid Stimulating Hormone Receptor: Activators of Intracellular cAMP Concentrations in Parental HEK 293. AID 938, 2007. Potency, µM (series often up to 57.1 µM), most hits filed as activators. parental HEK293 CNG cAMP sensor, membrane potential fluorescence. hit rate 2.5% among 73,000; further: nearly all actives have a fitted effect of over 55% in size
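Parental HEK 293 cells stably expressing a modified CNG channel (no TSHR) report cAMP rise as membrane depolarization. Membrane potential dye with 100 uM RO 20-1724 was loaded for 60 min at room temperature, then compound added for 30 min; fluorescence read at 590 nm.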
BRCT inh red: qHTS Assay for Inhibitors of BRCT-Phosphoprotein Interaction (Red Fluorophore). Breast cancer type 1 susceptibility protein (Homo sapiens), P38398. BRCT-phosphopeptide binding, red fluorescence polarization. hit rate 0.03% among 75,000. Potency, µM (top dose mostly 76.9 µM), usual class: inhibitors
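Rhodamine-labelled pBACH1 10-mer (100 nM) bound to BRCT domain (100 nM) at pH 7.3; compounds incubated 12 min room temperature, polarization read. Free peptide defines full inhibition; unlabelled decapeptide titrated as control.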
TSHR ag: qHTS Assay for Agonists of the Thyroid Stimulating Hormone Receptor; Thyrotropin receptor (Homo sapiens), P16473; HEK293-CNG-TSHR cells (CNG channel as cAMP sensor), membrane potential dye, cAMP; Potency, µM (highest dose often 57.1 µM), most hits filed as activators; hit rate 0.48% among 73,000; active means well fitted activation curve with a large enough effect in the main read-out, with a control signal flat, not every such curve was filed as active; inconclusive means small, poorly fitted or top-dose-only effect, or a change in a side signal; inactive means no such curve, though single readings can be large or run the other way; reference of the percent scale not stated here;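 further: the control signal comes from parental cells without the receptor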
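HEK 293 cells stably expressing TSHR and a modified CNG channel, with CNG-only parental cells as counterscreen, were preloaded 60 min at room temperature with membrane potential dye containing 100 uM RO 20-1724. Compound exposure was 30 min, and depolarization was read as fluorescence at 590 nm.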
Large screens that a line does not name were inactive. Unless noted, the call rests on the fitted dose curve; in most records, active means well fitted curve in the direction sought with a large enough effect; inconclusive means small, poorly fitted or top-dose-only effect, or another doubt; inactive means no such curve, though single readings can be large; an effect the other way counts as inactive or inconclusive.

Cc1noc(C)c1C(=O)N1CCC2(CC1)CN(c1cccc(-c3ccccc3)c1)C2	none
COc1ccc(N2CCN(C(=O)c3ccc(CS(=O)(=O)c4ccc(OC)cc4)o3)CC2)cc1	HEK293 cAMP ctrl inconclusive, TSHR ag inconclusive
CCOC(=O)Cn1c(-c2nonc2NC(=O)c2ccccc2F)nc2ccccc21	Hsp90 Hop PPI inconclusive
O=C(NC1CCCC1)C(c1cccs1)N(CC1CCCO1)C(=O)Cc1cccs1 (configuration not stated)	HEK293 cAMP ctrl 0.32µM, TSHR ag inconclusive
CN(C)c1ncc2ncc(=O)n(CCc3ccccc3)c2n1	Hsp90 Hop PPI inconclusive, HEK293 cAMP ctrl 12.6µM, TSHR ag inconclusive
CC(=O)CCc1ccccc1	Hsp90 Hop PPI inconclusive
COc1ncc2nc(-c3ccc(Cl)cc3)c(=O)n(C[C@H]3CCCO3)c2n1	HEK293 cAMP ctrl inconclusive, TSHR ag inconclusive
O=c1c(-c2cc(F)cc(F)c2)nc2cncnc2n1Cc1ccccc1	none
O=C(CSc1nc2c(sc3ccccc32)c(=O)n1CCO)NCC1CCCO1 (configuration not stated)	none
CCCn1c(-c2ccc(F)cc2)nc2c(N3CCC(N(C)C)C3)nc(C)nc21 (configuration not stated)	HEK293 cAMP ctrl inconclusive, TSHR ag inconclusive
COc1ccc(-c2nc3cnc(OC)nc3n(C[C@H]3CCCO3)c2=O)cc1	HEK293 cAMP ctrl 20µM, TSHR ag inconclusive
Cc1ccc2c(CN3CCN(Cc4ccc5c(c4)OCO5)CC3)cc(=O)oc2c1C	HEK293 cAMP ctrl inconclusive, TSHR ag inconclusive
COc1ccc(CN(C(=O)c2ccco2)c2ccc(Br)cc2)cc1OC	Hsp90 Hop PPI inconclusive, HEK293 cAMP ctrl 31.6µM, TSHR ag inconclusive
CCOC(=O)CSc1nc2c(sc3ccccc32)c(=O)n1CCCN1CCOCC1	HEK293 cAMP ctrl 12.6µM, TSHR ag inconclusive
O=C1Nc2ccc(S(=O)(=O)N3CCOCC3)c3cccc1c23	none
CCC(c1nnnn1C1CCCCC1)N1CCN(C2CCCC2)CC1 (configuration not stated)	HEK293 cAMP ctrl 5.01µM, TSHR ag inconclusive
N#CC1=C(N)S[C@H](C(=O)C23CC4CC(CC(C4)C2)C3)[C@H]1c1ccncc1	TSHR ag 1.3µM
Nc1ncn([C@@H]2O[C@@H](CO)[C@@H](O)[C@H]2O)c(=O)n1	none (no result: BRCT inh green, BRCT inh red)
Cc1cccn2c(=O)c(/C=N/O)c(N3CCCCC3)nc12	HEK293 cAMP ctrl 16µM, TSHR ag inconclusive
Cc1cccc(C)c1-n1nnnc1SCSc1nnnn1-c1c(C)cccc1C	HEK293 cAMP ctrl 16µM, TSHR ag inconclusive
CN1CCN(Cc2c(O)ccc3occ(C(=O)c4ccccc4)c23)CC1	none
CCOC(=O)Cn1nnnc1C(CC)N(Cc1cccs1)Cc1cc2cc(C)ccc2[nH]c1=O (configuration not stated)	HEK293 cAMP ctrl 3.98µM, TSHR ag inconclusive
C=CCn1c(SCC(=O)NCc2ccc3c(c2)OCO3)nnc1C1COc2ccccc2O1 (configuration not stated)	none
COC(=O)C1=C(C)NC(C)=C(C(=O)OC)C1c1cn(-c2ccccc2)nc1-c1ccco1	TSHR ag 1.6µM
CC(C)(C[C@@]1(C)NC(=O)NC1=O)OCc1ccccc1	none
CCOC(=O)C1=C(c2ccccc2)NC(=O)NC1c1ccc(OCC#N)c(OC)c1 (configuration not stated)	none
COc1ccc(NC(=O)c2cc(Cl)ccc2NC(=O)c2ccco2)c(OC)c1	HEK293 cAMP ctrl 25µM, TSHR ag inconclusive
CCOC(=O)N1CCN(CC(=O)Nc2cc3c(cc2C(C)=O)OCO3)CC1	none
CC(=O)Nc1ccccc1OCC(=O)c1cc(C)n(Cc2cccs2)c1C	HEK293 cAMP ctrl 10µM, TSHR ag inconclusive
CCc1cccc(NC(=O)CN2C(=O)NC3(CCCCCCC3)C2=O)c1	TSHR ag 13µM
O=C(CCc1ccccc1)Nc1c(F)c(F)c(F)c(F)c1F	HEK293 cAMP ctrl 16µM, TSHR ag inconclusive
Cn1c(SCC(=O)NCc2ccco2)nc2ccccc2c1=O	none
COc1ccc(OC)c(C(=O)COC(=O)c2ccccc2O)c1	Hsp90 Hop PPI inconclusive, HEK293 cAMP ctrl 25µM, TSHR ag inconclusive
O=C(NC1CCCCC1)C(c1cccs1)N(Cc1cccs1)C(=O)c1ccco1 (configuration not stated)	HEK293 cAMP ctrl 0.4µM, TSHR ag inconclusive
C1CCC(N=C(NC23CC4CC(CC(C4)C2)C3)N2CCOCC2)CC1	HEK293 cAMP ctrl 25µM, TSHR ag inconclusive
O=C1O/C(=C\Br)CC[C@@H]1c1cccc2ccccc12	none
CCOC(=O)Cn1nnnc1C(CC)N(Cc1cc2c(C)cc(C)cc2[nH]c1=O)C1CCCC1 (configuration not stated)	none
CCOC(=O)c1cccc(NC(=O)CSc2nnc(-c3ccoc3C)n2CC)c1	none
N#Cc1nc(COc2ccccc2)oc1N1CCOCC1	none
Cc1ccc2c3c(c(SCC(=O)Nc4nonc4C)nc2c1)CCCC3	HEK293 cAMP ctrl 7.9µM, TSHR ag inconclusive
CN[C@@H]1[C@H](O)[C@H](NC)[C@@H]2O[C@]3(O)C(=O)C[C@@H](C)O[C@H]3O[C@@H]2[C@H]1O	Hsp90 Hop PPI inconclusive (no result: BRCT inh green, BRCT inh red)
CCCn1c(-c2ccc(F)cc2)nc2c(NCCN3CCCCC3)nc(C)nc21	HEK293 cAMP ctrl inconclusive, TSHR ag inconclusive
Cc1occc1C(=O)N1CCN(C(c2ccccc2)c2ccccc2)CC1	TSHR ag 31.6µM
O=c1oc(-c2ccco2)nc2c1cnn2-c1ccccc1	none
Cn1c(SCC(=O)NC2CCCC2)nnc1-c1ccc(S(=O)(=O)N2CCOCC2)cc1	HEK293 cAMP ctrl 25.1µM, TSHR ag inconclusive
Cn1ncc(C#N)c1/N=C/N(Cc1ccccc1)Cc1ccccc1	HEK293 cAMP ctrl 15.8µM, TSHR ag inconclusive
CCN(CC)CCCNC(=O)c1ccc(Cc2nc3ccccc3[nH]2)cc1	none (no result: Hsp90 Hop PPI, YjeE inh)
